This is a sample that favours compounds with a hit; in the whole collection about 10% have one here.
HEK cytotox: HEK 293 cell cytotoxicity. Potency, µM (highest dose often 115 µM), inactives show at the top dose activity change, negative = cytotoxicity, usual class: inhibitors. hit rate 6.6% among 94,000. HEK 293 viability, ATP luminescence (CellTiter-Glo), 48-72 h; also: nearly all actives have a fitted effect of over 60% in size
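CellTiter-Glo luminescence (cellular ATP) was read after 48 or 72 hr of compound exposure at 37 degree Celsius. Cells were HEK 293 plated at 250 cells/well.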
3T3 cytotox: kills NIH 3T3 cells. hit rate 4.3% among 94,000. Potency, µM (doses to about 96.7 µM), without a hit: at the highest dose activity change, negative = cytotoxicity, most hits filed as inhibitors. NIH 3T3 viability, CellTiter-Glo ATP luminescence, 48-72 h. AID 1345082; also: nearly all actives have a fitted effect of over 55% in size
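ATP-dependent luminescence (CellTiter-Glo) served as the viability signal for NIH 3T3 cells treated with compound for 48 or 72 hr at 37 °C.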
NPR1 antag: blocks ANP-stimulated signaling of human Npr1 receptor. HEK293 hNpr1 GloSensor cGMP, ANP-stimulated luminescence. Potency, µM (titrated, usually from 46.3 µM), for inactives: top-dose activity change, negative = inhibition, hits mostly inhibitors. hit rate 1.6% among 76,000; calls by dose curve; also: nearly all actives have a fitted effect of over 60% in size
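HEK293 cells stably expressing human Npr1 and cGMP GloSensor pGS-40F, loaded 2 h with 2% GloSensor reagent, given compound 30 min at room temperature. Luminescence read before and 20 min after 0.1 nM hNppA.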
GPT2 inhibitor: inhibitors of human GPT2 alanine aminotransferase; Q8TD30; Recombinant GPT2, coupled pyruvate oxidase/HRP Amplex Red fluorescence; Potency, µM (titrated, usually from 57.7 µM), for inactives: top-dose activity change, negative = inhibition, usual class: inhibitors; hit rate 0.25% among 100,000; AID 1671188; also: nearly all actives have a fitted effect of over 60% in size
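Fluorescence of coupled pyruvate oxidase/HRP/Amplex Red system (50uM Amplex, 30 min, dark) reports pyruvate formed by GPT2. Enzyme reaction: 10ng/uL GPT2, 2mM L-alanine, 250uM a-KG, 30 min room temperature, pH 7.5; 50uM AOA control.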
Luciferase inh: inhibitors of firefly (Photinus pyralis) luciferase; purified P. pyralis luciferase, luminescence, biochemical; P08659; Potency, µM (series often up to 115 µM), most hits filed as inhibitors; hit rate 2.5% among 76,000; also: nearly all actives have a fitted effect of over 65% in size
Target sequence (P08659 whole entry, looked up): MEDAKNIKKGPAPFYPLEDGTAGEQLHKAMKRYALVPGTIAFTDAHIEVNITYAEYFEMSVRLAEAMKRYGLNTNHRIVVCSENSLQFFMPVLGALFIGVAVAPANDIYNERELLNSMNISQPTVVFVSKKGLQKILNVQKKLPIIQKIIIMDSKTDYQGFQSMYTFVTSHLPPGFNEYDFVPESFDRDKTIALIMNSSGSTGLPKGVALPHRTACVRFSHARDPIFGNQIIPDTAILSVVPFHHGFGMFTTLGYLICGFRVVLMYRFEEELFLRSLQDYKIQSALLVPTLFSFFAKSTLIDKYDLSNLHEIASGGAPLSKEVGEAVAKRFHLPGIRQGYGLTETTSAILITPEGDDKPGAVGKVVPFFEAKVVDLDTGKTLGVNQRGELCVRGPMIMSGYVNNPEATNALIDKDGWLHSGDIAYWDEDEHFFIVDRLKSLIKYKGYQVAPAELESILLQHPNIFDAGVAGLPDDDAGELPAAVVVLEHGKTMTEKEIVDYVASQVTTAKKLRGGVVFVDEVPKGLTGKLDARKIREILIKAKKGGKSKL
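FLuc 10nM, D-luciferin 10uM, ATP 10uM, Mg acetate 10mM, Tris acetate pH 7.5, Tween/BSA; cpd qHTS; enzyme added last; CCD luminescence.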
* hit, by the source's call; i = inactive; u = inconclusive; x = no result shown; [ ] = another dose, or the depositor's remark. Unless noted, calls follow the shape of the dose curve; as a rule, active = well fitted curve in the direction sought with a large enough effect; inconclusive = small, poorly fitted or top-dose-only effect, or another doubt; inactive = no such curve, though single readings can be large; an effect the other way counts as inactive or inconclusive. % is scaled to controls: 0 for no effect and ±100 for the full control effect; potency is read from the fitted curve at half-maximal effect.

SMILES	HEK cytotox	3T3 cytotox	NPR1 antag	GPT2 inhibitor	Luciferase inh
CC1(COc2ccccc2)COc2ccc(C(=O)NCc3ccncc3)cc2N1 (centres undefined)	u	u	u	i	i
Cc1cc(CO)c(O)c(C(=O)CC2CC(=O)NC(=O)C2)c1	x	x	x	2%	x
COc1ccc(CO[C@H]2COCCN(c3nc4ccccc4s3)C2)cc1	100µM*	u	-5%[70.6 µM]	-6%[88.5 µM]	u
COc1ccc(CN2C[C@H]3CN(Cc4c[nH]c5ccccc45)CCN3C2=O)cc1	100µM*	u	-5%[70.6 µM]	3%[88.5 µM]	i
CC1(COc2ccccc2)COc2ccc(C(=O)NCc3cnccn3)cc2N1 (centres undefined)	u	u	-2%[70.6 µM]	-10%[88.5 µM]	i
COc1ccc([C@H]2C[C@@H](O)[C@@H](O)[C@@H]2NS(=O)(=O)c2ccc(Cl)cc2)cc1	-29%[172 µM]	-29%[138 µM]	-15%[70.6 µM]	1%[88.5 µM]	i
O=C(NC1CCCN(c2ccnc3ccnn23)C1)c1ccc(Cl)cc1 (centres undefined)	40µM*	u	x	-6%	x
O=C(Nc1cccc(C(F)(F)F)c1)N[C@H]1[C@H](O)[C@@H](N2CCC(Cc3ccccc3)CC2)[C@@H]2OC[C@H]1O2	u	35µM*	-21%	4%	i
COc1ncccc1-c1cc2c(ccn2Cc2ccncc2)c(N2CCOCC2)n1	-30%[172 µM]	u	-9%[70.6 µM]	u	i
CC1(Cc2ccc3c(c2)OCO3)CCCN(C(=O)c2cncc(Cl)c2)C1 (centres undefined)	32µM*	u	-5%	-32%	i
Cc1ccc(N2CC(c3noc(C4CCN(C(=O)c5ccccc5)CC4)n3)CC2=O)cc1 (centres undefined)	-2%	-9%	-12%	i	i
O=C(c1ccco1)N1CC(Oc2ccc(-c3nc(-c4ccccc4)no3)cc2)C1	20µM*	28µM*	u	-17%	u
O=C(Cc1ccc(F)cc1)N1CCCN(c2ccc3nnc(C4CC4)n3n2)CC1	i	-3%	x	x	x
O=C(COc1ccccc1)N[C@H]1CO[C@H]2[C@@H]1OC[C@@H]2n1cc(CC2CCCCC2)nn1	-11%[172 µM]	40µM*	6%[70.6 µM]	-8%[88.5 µM]	i
C[C@@H]1CN(Cc2nc3c(n2Cc2ccccc2)C(=O)N(CCOc2ccccc2)CCN3)C[C@H](C)O1	u	-15%	5%	-7%	i
Cc1nc(CN2C[C@H](C(=O)NCc3cccc(F)c3)C[C@@H]2c2ccc(F)cc2)cs1	89µM*	u	-2%[70.6 µM]	3%[88.5 µM]	i
COc1cccc(C(=O)NC2CCN(c3ccnc4ccnn34)CC2)c1	35µM*	u	x	-4%	x
COc1ccccc1-c1nc(-c2c(C)noc2C)cc2cc(CN(C)C)oc12	u	u	1%[70.6 µM]	i	i
Cc1noc2c(NC3CCN(C)CC3)cc(-c3cccnc3)nc12	u	u	-1%[70.6 µM]	-2%[88.5 µM]	i
CCc1nn(-c2ccccc2)c(Oc2cccc(C)c2)c1CCC(=O)N1CCOCC1	40µM*	u	-22%	5%	i
COc1ccccc1-c1[nH]nc2ncc(C(=O)N(C)c3ccccc3)nc12	89µM*	u	-22%[70.6 µM]	1%[88.5 µM]	i
CS(=O)(=O)N1CCc2ccc(C(=O)Nc3ccc(F)cc3)cc21	u	-21%	u	u	8.9µM*
CCOC(=O)N1CCC(COc2ccc3c(cnn3CC[S+](C)(=O)[O-])c2)CC1	u	79µM*	u	-6%[88.5 µM]	u
O=C(NCc1ccc(F)cc1F)C1CCN(C(=O)c2ccc(-c3cncnc3)cc2)CC1	4%	-25%	x	i	x
CN(C)c1cccc(Oc2nnnn2[C@H]2CO[C@H]3[C@@H]2OC[C@@H]3NC(=O)NCc2ccccc2)c1	-2%	-3%	3%	-4%	i
SMILES	HEK cytotox	3T3 cytotox	NPR1 antag	GPT2 inhibitor	Luciferase inh
CCOc1ccc(NC(=O)c2cc3n(n2)CC(c2ccc4c(c2)OCO4)OC3)cc1 (centres undefined)	22µM*	u	16µM*	i	u
CC1=C[C@@H](CNC(=O)N2CCOCC2)[C@H](C(C)C)C[C@H]1Cc1nc2ccccc2n1C	63µM*	63µM*	u	0%[88.5 µM]	i
CN1CCN(C(=O)C2(N(C)CCc3ccccc3)Cc3ccccc3C2)CC1	u	u	-6%	4%[11.5 µM]	i
Nc1ncnc2c1ncn2[C@@H]1O[C@H](COP(=O)(O)CP(=O)(O)OP(=O)(O)O)[C@@H](O)[C@H]1O	x	x	x	-6%	x
COc1ccc(NC(=O)N2CCc3c(C(=O)NCCCN(C)C)cccc32)cc1	-7%	-5%	-1%	-3%	35µM*
COc1ccc(-c2nnc(C[C@@H]3C[C@@H](C(C)C)[C@H](CNCc4ccncc4)C=C3C)o2)cc1	25µM*	u	u	i	i
CNC(=O)CCn1ncc2cc(OCc3ccccc3-c3c(C)noc3C)ccc21	u	u	-22%[70.6 µM]	0%[88.5 µM]	u
COc1ccc(NC(=O)c2ccc3c(c2)C2(CCCN(C)C2)CN3Cc2cccnc2)cc1 (centres undefined)	-14%	32µM*	1%	i	i
CCOC(=O)C1CCN(C(=O)c2cn3cc(-c4ccc(C(F)(F)F)cc4)sc3n2)CC1	u	40µM*	x	i	x
CN(C)c1nccnc1OC1CCN(C(=O)c2ccoc2)C1 (centres undefined)	22%	i	3%	-2%	40µM*
O=C(NC1CCN(c2nccc(Nc3ccccc3F)n2)CC1)c1ccc(C(F)(F)F)cc1	25µM*	35µM*	x	i	x
Cc1nnc(-c2cc(-c3ccc(CO)cc3)ccn2)n1Cc1ccccc1	u	u	2%[70.6 µM]	2%[88.5 µM]	i
O=C(Nc1cccc(C(F)(F)F)c1)O[C@@H]1CO[C@H]2[C@@H]1OC[C@@H]2NC(=S)Nc1ccc(Cl)cc1	45µM*	u	-26%	0%	i
Cc1cccc(-n2c(=O)c3c(cc(C)n3C)n(CC(=O)Nc3ccc4c(c3)OCO4)c2=O)c1	-7%	1%	3%	u	i
Cc1ccc(C(=O)N2CCCC(N3C(=O)c4c(c(C)nn4-c4ccccc4)C3C)C2)cc1 (centres undefined)	45µM*	u	x	x	x
COc1cc(-c2nc(-c3c(C)noc3C)cc3c2cc(C)n3CCN(C)C)ccn1	71µM*	u	3%[70.6 µM]	-2%[88.5 µM]	i
Cc1nc(-c2cccc(Cl)c2)n(CC(=O)Nc2ccc(F)cc2)c(=O)c1CCO	40µM*	u	-4%	i	i

Compound activity: PubChem, National Center for Advancing Translational Sciences (NCATS)
